Test results: ChEMBL document CHEMBL1961873, “Compounds: GSK PKIS; Assays: Nanosyn kinase panel” (2012)

Experiments:
[1] = biological target: Tyrosine-protein kinase CSK (Homo sapiens) (UniProt P41240); conditions: at 1 µM;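 also: each value is an averaged inhibition reading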
[2] = biological target: T1, Discoidin domain-containing receptor 2 (Homo sapiens) (UniProt Q16832); conditions: at 0.1 µM
T1 sequence (whole entry): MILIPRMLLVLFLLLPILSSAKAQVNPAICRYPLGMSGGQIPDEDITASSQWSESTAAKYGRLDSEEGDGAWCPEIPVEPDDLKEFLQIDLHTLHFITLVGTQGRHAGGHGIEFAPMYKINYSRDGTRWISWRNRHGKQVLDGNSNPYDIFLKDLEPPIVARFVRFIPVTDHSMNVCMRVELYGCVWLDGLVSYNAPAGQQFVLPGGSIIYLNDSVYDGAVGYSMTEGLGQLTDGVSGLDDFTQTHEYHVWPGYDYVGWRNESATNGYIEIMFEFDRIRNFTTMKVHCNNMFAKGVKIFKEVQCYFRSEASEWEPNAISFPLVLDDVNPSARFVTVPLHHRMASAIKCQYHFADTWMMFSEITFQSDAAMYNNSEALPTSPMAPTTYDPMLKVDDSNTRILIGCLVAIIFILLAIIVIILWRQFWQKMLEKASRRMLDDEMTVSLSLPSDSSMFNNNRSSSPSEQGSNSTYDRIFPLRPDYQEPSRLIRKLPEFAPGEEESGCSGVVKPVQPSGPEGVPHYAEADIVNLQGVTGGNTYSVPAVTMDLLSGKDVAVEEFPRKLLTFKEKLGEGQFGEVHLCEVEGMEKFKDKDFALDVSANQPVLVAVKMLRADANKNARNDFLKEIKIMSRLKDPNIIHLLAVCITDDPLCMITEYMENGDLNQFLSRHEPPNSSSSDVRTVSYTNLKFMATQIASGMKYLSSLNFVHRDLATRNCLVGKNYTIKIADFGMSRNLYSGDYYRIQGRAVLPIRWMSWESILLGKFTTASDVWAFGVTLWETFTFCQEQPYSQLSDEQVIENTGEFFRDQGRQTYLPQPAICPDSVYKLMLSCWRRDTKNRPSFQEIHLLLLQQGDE

[3] = biological target: T1, Discoidin domain-containing receptor 2 (Homo sapiens); conditions: at 1 µM
[4] = biological target: Epidermal growth factor receptor (Homo sapiens) (UniProt P00533); conditions: at 0.1 µM
[5] = biological target: Epidermal growth factor receptor (Homo sapiens) (UniProt P00533); conditions: at 1 µM
[6] = test system: Epidermal growth factor receptor (Homo sapiens), P00533 [L858R]; conditions: at 0.1 µM
[7] = test system: Epidermal growth factor receptor (Homo sapiens), P00533 [L858R]; conditions: at 1 µM
[8] = test system: Epidermal growth factor receptor (Homo sapiens), P00533 [L861Q]; conditions: at 0.1 µM
[9] = test system: Epidermal growth factor receptor (Homo sapiens), P00533 [L861Q]; conditions: at 1 µM
[10] = test system: Epidermal growth factor receptor (Homo sapiens), P00533 [T790M]; conditions: at 0.1 µM
[11] = test system: Epidermal growth factor receptor (Homo sapiens), P00533 [T790M]; conditions: at 1 µM
[12] = test system: Epidermal growth factor receptor (Homo sapiens), P00533 [L858R,T790M]; conditions: at 0.1 µM
[13] = test system: Epidermal growth factor receptor (Homo sapiens), P00533 [L858R,T790M]; conditions: at 1 µM
[14] = biological target: Ephrin type-A receptor 2 (Homo sapiens) (UniProt P29317); conditions: at 0.1 µM
[15] = biological target: Ephrin type-A receptor 2 (Homo sapiens) (UniProt P29317); conditions: at 1 µM
[16] = biological target: T2, Ephrin type-A receptor 3 (Homo sapiens) (UniProt P29320); conditions: at 0.1 µM
T2 sequence (whole entry): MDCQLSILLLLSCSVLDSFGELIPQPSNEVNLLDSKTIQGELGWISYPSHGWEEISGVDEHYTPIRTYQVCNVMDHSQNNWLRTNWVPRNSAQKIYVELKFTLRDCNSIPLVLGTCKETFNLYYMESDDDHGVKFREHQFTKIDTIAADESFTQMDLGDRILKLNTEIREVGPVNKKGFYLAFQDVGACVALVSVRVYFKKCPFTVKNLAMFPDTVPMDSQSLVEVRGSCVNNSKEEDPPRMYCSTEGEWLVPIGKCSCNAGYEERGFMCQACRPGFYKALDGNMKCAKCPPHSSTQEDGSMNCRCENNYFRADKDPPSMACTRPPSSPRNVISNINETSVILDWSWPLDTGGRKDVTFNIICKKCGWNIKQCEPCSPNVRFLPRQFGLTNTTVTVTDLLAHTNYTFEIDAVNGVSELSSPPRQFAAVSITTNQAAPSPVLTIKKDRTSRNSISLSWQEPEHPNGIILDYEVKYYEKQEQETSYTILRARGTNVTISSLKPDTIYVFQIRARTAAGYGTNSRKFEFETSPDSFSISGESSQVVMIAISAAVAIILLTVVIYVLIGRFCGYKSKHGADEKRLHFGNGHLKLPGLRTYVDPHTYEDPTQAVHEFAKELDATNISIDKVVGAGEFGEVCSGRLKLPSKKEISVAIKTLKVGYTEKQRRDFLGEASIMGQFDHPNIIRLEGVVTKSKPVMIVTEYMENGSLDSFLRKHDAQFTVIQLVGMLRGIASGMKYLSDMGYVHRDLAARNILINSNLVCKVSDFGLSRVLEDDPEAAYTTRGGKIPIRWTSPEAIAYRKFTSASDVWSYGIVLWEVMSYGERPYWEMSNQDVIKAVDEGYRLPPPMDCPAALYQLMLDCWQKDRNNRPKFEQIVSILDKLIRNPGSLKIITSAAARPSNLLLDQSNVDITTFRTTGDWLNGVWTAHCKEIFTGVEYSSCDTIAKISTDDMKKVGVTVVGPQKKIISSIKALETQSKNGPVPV

[17] = biological target: T2, Ephrin type-A receptor 3 (Homo sapiens); conditions: at 1 µM
[18] = biological target: Ephrin type-A receptor 4 (Homo sapiens) (UniProt P54764); conditions: at 0.1 µM
[19] = biological target: Ephrin type-A receptor 4 (Homo sapiens) (UniProt P54764); conditions: at 1 µM
[20] = biological target: T3, Ephrin type-B receptor 2 (Homo sapiens) (UniProt P29323); conditions: at 0.1 µM;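 also: reported as mean inhibition of EPHB2, from the GSK PKIS dataset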
T3 sequence (whole entry): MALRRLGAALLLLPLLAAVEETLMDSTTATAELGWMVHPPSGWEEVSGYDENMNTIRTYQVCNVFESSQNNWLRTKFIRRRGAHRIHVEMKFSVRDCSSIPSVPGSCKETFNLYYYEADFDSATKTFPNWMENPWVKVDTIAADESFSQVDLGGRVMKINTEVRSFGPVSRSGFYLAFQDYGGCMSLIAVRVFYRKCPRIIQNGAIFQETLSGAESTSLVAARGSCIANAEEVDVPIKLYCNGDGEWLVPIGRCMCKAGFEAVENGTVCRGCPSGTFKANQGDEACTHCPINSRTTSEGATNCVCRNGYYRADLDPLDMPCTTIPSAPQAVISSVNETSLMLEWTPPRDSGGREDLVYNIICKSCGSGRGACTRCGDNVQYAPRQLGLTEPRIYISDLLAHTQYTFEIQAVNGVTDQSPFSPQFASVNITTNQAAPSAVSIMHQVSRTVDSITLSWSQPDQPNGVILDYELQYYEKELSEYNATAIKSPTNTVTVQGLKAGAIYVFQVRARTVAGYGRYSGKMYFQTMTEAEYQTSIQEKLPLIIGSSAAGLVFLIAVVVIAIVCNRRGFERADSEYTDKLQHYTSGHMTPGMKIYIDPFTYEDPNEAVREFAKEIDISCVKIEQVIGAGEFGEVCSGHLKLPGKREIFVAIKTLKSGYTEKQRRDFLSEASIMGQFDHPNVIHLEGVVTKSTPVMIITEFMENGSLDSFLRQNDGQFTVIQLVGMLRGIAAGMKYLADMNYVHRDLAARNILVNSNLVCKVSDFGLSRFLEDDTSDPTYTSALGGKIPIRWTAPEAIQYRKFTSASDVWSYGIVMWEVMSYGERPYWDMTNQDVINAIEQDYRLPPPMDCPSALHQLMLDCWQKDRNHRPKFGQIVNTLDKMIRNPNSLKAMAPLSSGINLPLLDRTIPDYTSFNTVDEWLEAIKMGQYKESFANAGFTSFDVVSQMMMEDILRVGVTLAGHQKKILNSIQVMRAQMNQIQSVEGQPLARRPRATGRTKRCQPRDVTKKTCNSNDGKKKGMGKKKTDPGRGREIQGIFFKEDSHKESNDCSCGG

Sequence of Tyrosine-protein kinase CSK (Homo sapiens) (P41240 2-450 limits assumed): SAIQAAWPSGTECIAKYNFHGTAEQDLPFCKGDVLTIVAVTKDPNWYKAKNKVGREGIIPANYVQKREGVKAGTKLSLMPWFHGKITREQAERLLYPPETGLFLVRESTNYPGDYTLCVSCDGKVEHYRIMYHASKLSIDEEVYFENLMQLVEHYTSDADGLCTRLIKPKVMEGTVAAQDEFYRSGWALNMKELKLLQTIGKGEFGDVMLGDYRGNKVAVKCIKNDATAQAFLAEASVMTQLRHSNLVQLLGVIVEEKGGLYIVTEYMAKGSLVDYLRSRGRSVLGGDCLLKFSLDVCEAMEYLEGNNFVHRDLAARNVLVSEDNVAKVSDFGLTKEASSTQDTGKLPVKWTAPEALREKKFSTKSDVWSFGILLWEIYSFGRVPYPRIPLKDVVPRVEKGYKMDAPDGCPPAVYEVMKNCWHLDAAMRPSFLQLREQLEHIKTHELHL
Sequence of Epidermal growth factor receptor (Homo sapiens) (P00533 whole entry): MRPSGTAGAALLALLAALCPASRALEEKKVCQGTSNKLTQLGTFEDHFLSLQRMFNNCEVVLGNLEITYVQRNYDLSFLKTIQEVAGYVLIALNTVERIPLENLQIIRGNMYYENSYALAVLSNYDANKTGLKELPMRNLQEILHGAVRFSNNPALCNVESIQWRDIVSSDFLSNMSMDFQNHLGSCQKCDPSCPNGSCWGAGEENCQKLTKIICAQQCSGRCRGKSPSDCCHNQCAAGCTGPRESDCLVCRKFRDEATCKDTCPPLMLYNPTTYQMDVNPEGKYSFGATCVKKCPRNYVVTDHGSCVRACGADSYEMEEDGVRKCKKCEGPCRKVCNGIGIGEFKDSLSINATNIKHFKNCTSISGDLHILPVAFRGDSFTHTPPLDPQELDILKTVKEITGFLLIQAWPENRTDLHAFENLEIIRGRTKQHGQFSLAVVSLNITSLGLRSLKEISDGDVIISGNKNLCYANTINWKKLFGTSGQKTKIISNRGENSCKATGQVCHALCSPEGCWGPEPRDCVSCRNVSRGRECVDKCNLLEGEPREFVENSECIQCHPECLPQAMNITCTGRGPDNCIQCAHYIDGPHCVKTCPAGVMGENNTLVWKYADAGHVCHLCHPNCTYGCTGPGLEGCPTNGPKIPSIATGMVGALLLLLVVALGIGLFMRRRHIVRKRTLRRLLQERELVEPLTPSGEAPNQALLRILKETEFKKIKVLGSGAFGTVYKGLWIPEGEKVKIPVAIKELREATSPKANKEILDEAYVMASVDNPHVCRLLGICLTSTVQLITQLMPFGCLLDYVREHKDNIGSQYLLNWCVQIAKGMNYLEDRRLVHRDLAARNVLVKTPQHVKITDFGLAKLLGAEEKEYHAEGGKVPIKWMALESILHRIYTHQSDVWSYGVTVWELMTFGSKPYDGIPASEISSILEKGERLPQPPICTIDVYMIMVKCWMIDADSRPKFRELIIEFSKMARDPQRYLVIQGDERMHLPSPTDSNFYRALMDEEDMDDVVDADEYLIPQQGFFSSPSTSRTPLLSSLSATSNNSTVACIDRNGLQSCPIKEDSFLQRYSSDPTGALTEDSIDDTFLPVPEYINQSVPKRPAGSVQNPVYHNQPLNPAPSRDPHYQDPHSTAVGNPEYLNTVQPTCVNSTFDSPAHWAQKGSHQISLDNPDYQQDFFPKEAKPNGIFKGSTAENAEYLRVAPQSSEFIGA
Sequence of Epidermal growth factor receptor (Homo sapiens), P00533 [L858R] (P00533 whole entry L858R): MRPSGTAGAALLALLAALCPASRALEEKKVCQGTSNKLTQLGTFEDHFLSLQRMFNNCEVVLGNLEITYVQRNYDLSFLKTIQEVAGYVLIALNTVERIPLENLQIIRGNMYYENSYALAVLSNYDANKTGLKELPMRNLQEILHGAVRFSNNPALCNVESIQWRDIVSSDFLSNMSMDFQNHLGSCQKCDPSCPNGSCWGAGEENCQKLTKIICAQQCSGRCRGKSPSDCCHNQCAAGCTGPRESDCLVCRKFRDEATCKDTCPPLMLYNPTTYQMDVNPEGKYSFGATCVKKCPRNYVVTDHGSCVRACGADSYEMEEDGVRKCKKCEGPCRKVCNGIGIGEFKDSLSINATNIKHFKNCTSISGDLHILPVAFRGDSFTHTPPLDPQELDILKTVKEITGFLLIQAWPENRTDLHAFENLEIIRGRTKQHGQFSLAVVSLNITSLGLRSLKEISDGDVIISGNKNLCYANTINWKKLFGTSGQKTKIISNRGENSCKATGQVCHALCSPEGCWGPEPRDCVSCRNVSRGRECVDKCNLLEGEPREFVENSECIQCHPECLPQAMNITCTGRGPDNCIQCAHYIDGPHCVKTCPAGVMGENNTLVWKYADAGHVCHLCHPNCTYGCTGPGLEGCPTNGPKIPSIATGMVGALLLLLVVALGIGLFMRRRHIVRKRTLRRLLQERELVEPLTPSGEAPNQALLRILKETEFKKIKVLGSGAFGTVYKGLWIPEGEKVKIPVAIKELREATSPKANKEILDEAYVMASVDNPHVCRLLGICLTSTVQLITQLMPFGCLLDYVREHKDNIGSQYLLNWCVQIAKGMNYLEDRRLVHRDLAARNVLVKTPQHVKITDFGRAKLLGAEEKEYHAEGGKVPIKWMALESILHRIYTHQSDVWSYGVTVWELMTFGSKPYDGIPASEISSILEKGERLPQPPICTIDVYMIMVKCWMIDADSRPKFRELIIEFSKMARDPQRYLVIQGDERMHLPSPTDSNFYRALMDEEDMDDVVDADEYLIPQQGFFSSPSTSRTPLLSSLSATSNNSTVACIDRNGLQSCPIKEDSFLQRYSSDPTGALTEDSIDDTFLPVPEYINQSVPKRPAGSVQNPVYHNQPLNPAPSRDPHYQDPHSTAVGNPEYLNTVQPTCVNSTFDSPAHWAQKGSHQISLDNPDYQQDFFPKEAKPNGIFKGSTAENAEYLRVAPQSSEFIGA
Sequence of Ephrin type-A receptor 2 (Homo sapiens) (P29317 whole entry): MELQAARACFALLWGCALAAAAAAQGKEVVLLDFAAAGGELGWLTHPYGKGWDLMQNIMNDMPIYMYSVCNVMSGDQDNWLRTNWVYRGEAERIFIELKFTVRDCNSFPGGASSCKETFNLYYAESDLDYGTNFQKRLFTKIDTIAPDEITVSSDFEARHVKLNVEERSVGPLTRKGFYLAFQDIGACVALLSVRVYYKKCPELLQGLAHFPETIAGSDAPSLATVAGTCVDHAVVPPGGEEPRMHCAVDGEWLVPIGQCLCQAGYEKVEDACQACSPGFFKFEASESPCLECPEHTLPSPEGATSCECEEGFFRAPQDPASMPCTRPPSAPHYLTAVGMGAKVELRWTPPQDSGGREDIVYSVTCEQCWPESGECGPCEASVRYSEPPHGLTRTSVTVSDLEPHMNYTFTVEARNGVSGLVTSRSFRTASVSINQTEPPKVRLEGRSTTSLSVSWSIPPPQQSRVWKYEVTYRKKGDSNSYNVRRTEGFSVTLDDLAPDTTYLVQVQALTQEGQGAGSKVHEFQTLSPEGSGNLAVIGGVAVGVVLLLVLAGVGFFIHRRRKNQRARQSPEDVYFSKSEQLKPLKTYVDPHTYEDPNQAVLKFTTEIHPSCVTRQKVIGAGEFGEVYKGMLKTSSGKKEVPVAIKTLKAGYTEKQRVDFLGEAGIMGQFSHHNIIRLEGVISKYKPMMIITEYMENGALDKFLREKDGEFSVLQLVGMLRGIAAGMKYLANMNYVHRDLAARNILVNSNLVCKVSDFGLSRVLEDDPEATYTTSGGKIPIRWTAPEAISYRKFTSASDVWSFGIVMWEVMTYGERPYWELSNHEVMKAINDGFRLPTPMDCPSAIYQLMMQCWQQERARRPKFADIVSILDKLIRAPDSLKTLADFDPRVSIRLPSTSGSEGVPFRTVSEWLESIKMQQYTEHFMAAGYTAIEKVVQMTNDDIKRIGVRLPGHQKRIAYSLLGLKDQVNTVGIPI
Sequence of Epidermal growth factor receptor (Homo sapiens), P00533 [L858R,T790M] (P00533 whole entry T790M/L858R, looked up): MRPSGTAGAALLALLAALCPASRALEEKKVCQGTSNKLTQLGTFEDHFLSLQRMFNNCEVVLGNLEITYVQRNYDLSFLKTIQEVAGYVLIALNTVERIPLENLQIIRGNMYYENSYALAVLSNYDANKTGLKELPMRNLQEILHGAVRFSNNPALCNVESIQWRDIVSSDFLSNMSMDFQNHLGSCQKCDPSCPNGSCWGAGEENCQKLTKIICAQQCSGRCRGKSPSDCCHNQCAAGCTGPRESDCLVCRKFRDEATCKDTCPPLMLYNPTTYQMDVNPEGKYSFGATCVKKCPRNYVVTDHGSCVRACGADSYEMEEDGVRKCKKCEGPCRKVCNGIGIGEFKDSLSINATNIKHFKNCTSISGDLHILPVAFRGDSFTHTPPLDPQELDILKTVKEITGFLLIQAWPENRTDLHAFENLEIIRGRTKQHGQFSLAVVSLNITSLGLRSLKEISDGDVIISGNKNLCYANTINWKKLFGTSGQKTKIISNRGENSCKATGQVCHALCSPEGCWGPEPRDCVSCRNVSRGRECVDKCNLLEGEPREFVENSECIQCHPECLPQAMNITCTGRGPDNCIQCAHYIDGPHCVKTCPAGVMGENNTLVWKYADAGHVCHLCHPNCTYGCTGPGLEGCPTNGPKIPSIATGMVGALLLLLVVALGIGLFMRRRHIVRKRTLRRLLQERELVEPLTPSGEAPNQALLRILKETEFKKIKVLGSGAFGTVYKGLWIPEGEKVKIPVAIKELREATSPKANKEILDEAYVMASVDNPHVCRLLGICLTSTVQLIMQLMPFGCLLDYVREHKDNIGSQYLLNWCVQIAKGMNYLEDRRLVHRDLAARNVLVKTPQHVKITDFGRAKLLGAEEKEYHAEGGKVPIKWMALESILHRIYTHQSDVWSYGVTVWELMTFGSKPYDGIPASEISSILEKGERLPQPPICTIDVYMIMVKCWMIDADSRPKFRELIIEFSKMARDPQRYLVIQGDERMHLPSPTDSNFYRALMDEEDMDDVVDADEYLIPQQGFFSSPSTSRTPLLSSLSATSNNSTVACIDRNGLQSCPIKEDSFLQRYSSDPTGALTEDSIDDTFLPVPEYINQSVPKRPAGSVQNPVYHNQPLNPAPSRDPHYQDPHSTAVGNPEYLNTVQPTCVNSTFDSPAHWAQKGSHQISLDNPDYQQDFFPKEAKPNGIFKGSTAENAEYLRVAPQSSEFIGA

Row | Compound | inhibition [1] | inhibition [2] | inhibition [3] | inhibition [4] | inhibition [5] | inhibition [6] | inhibition [7] | inhibition [8] | inhibition [9] | inhibition [10] | inhibition [11] | inhibition [12] | inhibition [13] | inhibition [14] | inhibition [15] | inhibition [16] | inhibition [17] | inhibition [18] | inhibition [19] | inhibition [20]
1 | CNC(=O)c1cncc(/C=C/c2c(C)cccc2C)c1 | 24.6% | 7.93% | 36.8% | -2.83% | 5.96% | 7.48% | 41.4% | 1.86% | 8.46% | -0.41% | 0.11% | 0.33% | 1.36% | 8.07% | 44.4% | 2.95% | 16.1% | 25.5% | 80.9% | 23.2%
2 | CN(C)CCOc1ccc(-c2cc(-c3ccc4c(c3)CCC4=NO)c(-c3ccncc3)o2)cc1 | -1.46% | 0.26% | 1.8% | 4.94% | 7.65% | -0.5% | 7.4% | -0.03% | 4.41% | -1.42% | 0.59% | -2.24% | -0.02% | -1.99% | -3.05% | 0.49% | -1.83% | -1.28% | 0.81% | -5.39%
3 | Cc1ccc(C(=O)NC2CCC2)cc1-c1ccc(C(=O)NCC2CC2)cc1 | 0.62% | 0.33% | 1.1% | 10.4% | 7.15% | 3.77% | 4.05% | 4.21% | 4.15% | 1.73% | -0.05% | 0.49% | 1.53% | 0.5% | 0.07% | 2.96% | 4.24% | 4.02% | 0.68% | 6.98%
4 | CN(c1ccc(NC(=O)Nc2c(Cl)cccc2Cl)cc1)c1ccnc(Nc2cccc(CS(C)(=O)=O)c2)n1 | 19.5% | 11.1% | 26.9% | 2.38% | 5.8% | 1.91% | 8.57% | 4.35% | 7.45% | 1.27% | 2.21% | 2.48% | 3.18% | 3.5% | 7.74% | 7.33% | 7.13% | 10.6% | 33.8% | 4.12%
5 | CCc1cccc(CC)c1/C=C/c1cncc(C(=O)NC)c1 | 0.54% | 1.3% | 6.62% | 3.24% | 6.32% | 4.88% | 3.92% | 1.32% | 2.46% | 2.4% | -0.11% | 1.59% | 4.31% | 3.59% | 2.3% | 2.96% | 2.85% | 5.38% | 5.6% | 7.22%
6 | C/C(Nc1ccc(S(N)(=O)=O)cc1)=C1/C(=O)Nc2ccccc21 | -4% | -0.09% | 0.07% | -1.34% | 2.48% | -0.73% | 0.1% | 0.08% | 0.01% | -0.56% | 0.03% | -0.46% | -1.66% | -4.14% | -3.36% | -8.6% | -1.74% | -4.44% | -2.02% | -3.98%
7 | NCc1ccc(-n2c(-c3nonc3N)nc3cnccc32)cc1 | 1.46% | 2.78% | 3.01% | 1.73% | 1.72% | 3.13% | 1.55% | 2.5% | 2.02% | 3.36% | 3.16% | 4.81% | 5.05% | 0.49% | 0.85% | 7% | 4.64% | 9.54% | 5.62% | 6.63%
